Our source for the outcome values is PubChem BioAssay AID492998 (Southern Research Specialized Biocontainment Screening …, 2010).

Out of some 2,300 compounds screened, about 550 (24%) were called active. How the calls were made is not given here. Not all results are given here. Results with a measured potency or affinity are listed apart.

The nature of this assay: Vero E6 cell cytotoxicity, dose response, cytotoxicity control for non-replicating M. tuberculosis project, secondary assay (AID 492998). The conditions noted are these: series mostly up to 20 µM.
`COc1c[nH]n(C2CCCCC2)c(=O)c1=O`: the outcome was inactive.

In the case of `CCCN(Cc1nnc(-c2ccccc2Cl)o1)C(=O)c1cc([N+](=O)[O-])cc([N+](=O)[O-])c1`, the outcome was inactive.

`Cc1ccc(NC(=O)COc2ccc3c(c2)CCC3)nc1`: the result was inactive.

Take `COc1ccc(CNC(=O)c2cc3cccc(O)c3oc2=N)cc1`: the compound was called inactive.

As to `CCc1ccc(N2NC(=O)/C(=C/C=C/c3ccco3)C2=O)cc1`, the call was inactive.

Turning to `O=C(COc1cccc2ccccc12)Nc1nc2ccccc2[nH]1`, the compound was classed as inactive.

`CC1Cc2cc(/C=C3/SC(=S)NC3=O)ccc2O1` (configuration not stated): the result was inactive.

Regarding `Cc1cccc2cc(C#N)c(NCCCn3ccnc3)nc12`, the compound was classed as inactive.

For the compound `c1ccc(-c2nc(NCCCn3ccnc3)c3ccccc3n2)cc1`, the call was inactive.

As to `O=C(COC(=O)CCc1c[nH]c2ccccc12)Nc1cc([N+](=O)[O-])ccc1Cl`, the outcome was inactive.

As for `Cc1nnc(N/N=C/c2cccc(OCc3ccc(Cl)c(Cl)c3)c2)n1N`, the outcome was inactive.

As to `CCCCCCC1CC(C)(C(=O)CNc2nncs2)OC1=O` (configuration not stated), the compound was classed as inactive.

Turning to `CCCn1nnc(NC(=O)COc2ccc(CC)cc2)n1`, the compound was called inactive.

Take `CNC(=O)c1[nH]cnc1C(=O)Nc1ccc(Cl)cc1`: the compound was called inactive.

In the case of `Cc1nc(C(=O)Nc2ccccc2)sc1C(=O)Nc1ccccc1`, the compound was classed as inactive.

Turning to `Nc1nnc(Sc2ncccc2[N+](=O)[O-])s1`, the outcome was inactive.

Regarding `CC(C)OC(=O)C(C)Oc1ccc(C(=O)NCCc2ccccc2)cc1` (configuration not stated), the compound was called inactive.

In the case of `CC(=O)c1cc2c(ccc3ccccc32)oc1=O`, the outcome was inactive.

With `Cn1cccc1/C=C1/C(=O)NC(=S)N(Cc2ccc(F)cc2)C1=O`, the result was inactive.

Turning to `Cc1ccc(/C=C2/C(=O)NC(=O)N(CCc3ccc(F)cc3)C2=O)s1`, the compound was classed as inactive.

Regarding `O=C1CC(N2CCSCC2)C(=O)N1CCc1ccccc1` (configuration not stated), the compound was classed as inactive.

Take `CCCCSc1nnc(-c2cc(Br)ccc2N)c(=O)[nH]1`: the compound was called inactive.

`O=C(NCCc1cccc(Cl)c1)c1cc2ccccc2oc1=O`: the compound was called inactive.

Take `Cc1ccc(-c2ccc(/C=N/NC(=O)CN3CCCC3)o2)cc1Cl`: the compound was called inactive.

Take `O=C(N/N=C/c1ccccn1)c1cc([N+](=O)[O-])cc([N+](=O)[O-])c1`: the compound was called inactive.

In the case of `COc1ccccc1OCCNC(=O)c1cc([N+](=O)[O-])cc([N+](=O)[O-])c1`, the result was inactive.

Turning to `COC(=O)C1=C(C)N(CC2CC2)C(=NCc2cccc(Cl)c2)N[C@H]1c1ccccc1`, the result was inactive.

In the case of `O=C(COc1ccc(Br)cc1)N/N=C1/SCC(=O)N1Cc1ccccc1`, the result was inactive.

For the compound `CC(=O)c1c(O)cc(=O)n(-c2ccccc2)c1-c1ccc(C)cc1`, the compound was classed as inactive.

For the compound `CN(C)CCC(=O)N1c2ccccc2Sc2ccc(Cl)cc21`, the compound was classed as inactive.

Turning to `CCOC(=O)c1ccc(NC(=O)NS(=O)(=O)c2ccc(C)cc2)cc1`, the result was inactive.

Turning to `O=C(OCCCCN1C(=O)c2ccccc2C1=O)c1ccc(Br)o1`, the compound was classed as inactive.

Take `O=C(CCS(=O)(=O)c1ccccc1)Nc1nnc(-c2ccco2)o1`: the call was inactive.

Regarding `CC(C)Cc1nnc(NC(=O)CCS(=O)(=O)c2ccc(Cl)cc2)s1`, the call was inactive.

Take `O=C(COc1ccc2ccccc2c1)Nc1nccs1`: the result was inactive.

Turning to `COc1ccc(C2(O)CCN(CC(=O)Nc3nc(-c4ccccc4)cs3)CC2)cc1`, the result was inactive.

Turning to `Cc1cccc(NC(=O)COC(=O)CCc2c[nH]c3ccccc23)c1C`, the compound was classed as inactive.

Turning to `O=C(COC(=O)COc1ccc(Nc2ccccc2)cc1)NCc1ccco1`, the compound was classed as inactive.

Take `CCOc1ccc(C(=O)Nc2nc3ccccc3[nH]2)cc1OCC`: the call was inactive.

As for `c1ccc2[nH]c(NC3=NCCC3)nc2c1`, the compound was called inactive.

`Cc1cc2n(n1)SC(Nc1ccccc1)N2` (configuration not stated): the compound was classed as inactive.

In the case of `O=C(Nc1nc2ccccc2[nH]1)c1ccc(F)cc1`, the compound was called inactive.

For the compound `Nc1ccc(C(=O)N/N=C\C=C\c2ccc([N+](=O)[O-])cc2)cc1`, the result was inactive.

For the compound `CCCOC(=O)c1cc(-c2ccc(C=O)o2)ccc1Cl`, the compound was called inactive.

Take `CCCCCCCCCCn1cc(C(C)=O)c(=O)[nH]c1=O`: the compound was classed as inactive.

With `CCC(CC)COC(=O)C(C#N)c1nc2ccccc2nc1N1CCN(CC)CC1` (configuration not stated), the result was inactive.

On to `CC(CCc1ccccc1)NC(=O)COC(=O)c1cccs1` (configuration not stated), for which the compound was called inactive.

Consider `COc1ccc(N2C(=O)NC(=O)/C(=C/c3ccc([N+](=O)[O-])s3)C2=O)cc1`, for which the outcome was inactive.

For `O=C(NCCC1=CCCCC1)c1ccc(Br)o1`, the call was inactive.

In the case of `Cc1n[nH]c(=S)n1/N=C/c1ccc(OCc2ccc(Cl)cc2Cl)cc1`, the outcome was inactive.

For the compound `Cc1cc(-c2c(C)[nH]n(-c3ccccc3)c2=O)n[nH]1`, the outcome was inactive.

As to `O=C1CC(N2CCC(C(=O)N3CCCCC3)CC2)C(=O)N1` (configuration not stated), the result was inactive.

With `CCOC(=O)C1=C(c2ccccc2)NC(N)=NC1c1ccc(OCc2ccc(Cl)cc2)c(OC)c1` (configuration not stated), the outcome was inactive.

With `CCC(=O)c1ccc(OCc2ccc(C(=O)OC)cc2)cc1`, the compound was called inactive.

As for `CCOC(=O)C(=O)NC12CC3CC(CC(C3)C1)C2`, the result was inactive.

For `COC(=O)c1cc(-c2ccc(OC)cc2)on1`, the compound was called inactive.

In the case of `O=C1OC(/C=C/c2ccccc2)=NC/1=C\c1cccnc1`, the compound was classed as inactive.

Consider `CCC1CCC(c2nnc(-c3ccc([N+](=O)[O-])cc3)o2)CC1` (configuration not stated), for which the outcome was inactive.

As to `O=c1c2c([N+](=O)[O-])cc([N+](=O)[O-])cc2nc2ccccn12`, the compound was classed as inactive.

As for `O=C(OCc1cccc([N+](=O)[O-])c1)c1ccc2ccccc2n1`, the call was inactive.

With `CCCNC(=O)COC(=O)c1cc2c(=O)n3ccccc3nc2s1`, the result was inactive.

Regarding `CN1/C(=C\C=N\NC(=O)c2cccnc2)C(C)(C)c2ccccc21`, the compound was classed as inactive.

Consider `O=C(OCC(=O)N1CCc2ccccc2C1)c1cccc([N+](=O)[O-])c1`, for which the compound was called inactive.

Consider `COc1cc(/C=N/NC(=O)c2ccncc2)ccc1OC(=O)c1cccc(F)c1`, for which the result was inactive.

In the case of `Clc1ccc(Cl)c(OCCCCNCc2ccccc2)c1`, the outcome was inactive.

On to `COc1ccc(NC(=O)COc2ccccc2)cc1Cl`, for which the compound was called inactive.

Consider `Clc1cccc(CNCCNCc2cccc(Cl)c2)c1`, for which the result was inactive.

As to `CCOC(=O)Nc1cccc(OCC(=O)Nc2ccccc2OC)c1`, the compound was called inactive.

`Cc1ccc(NC(=O)CCSc2nnc(Cc3ccccc3)o2)cc1`: the outcome was inactive.

For the compound `O=S(=O)(c1ccc(OCC2CO2)cc1)c1ccc(OCC2CO2)cc1` (configuration not stated), the compound was called inactive.

As for `COc1ccc(CCOC(=O)c2ccc(N)c([N+](=O)[O-])c2)cc1`, the outcome was inactive.

With `CCCCN1C(=O)C2(NNc3ccccc3O2)c2ccccc21` (configuration not stated), the compound was called inactive.

Regarding `Cc1ccc(NC(=O)COC(=O)CCc2c[nH]c3ccccc23)cc1[N+](=O)[O-]`, the compound was called inactive.

For the compound `Cc1cc(NC(=O)c2cc([N+](=O)[O-])cc([N+](=O)[O-])c2)no1`, the call was inactive.

As for `CC(NC(=O)COc1ccc(-c2ccccc2)cc1)C1CCCO1` (configuration not stated), the result was inactive.

Consider `COc1ccc(C(=O)NNC2=C(C(=O)C(F)(F)F)CCC2)cc1`, for which the compound was called inactive.

`CCCCNC(=O)COC(=O)c1cc(F)c(F)cc1Cl`: the result was inactive.

In the case of `Clc1ccc(OCCCNCc2ccccc2)c2ccccc12`, the compound was classed as inactive.

Take `COc1cc(CNC2CCCC2)cc(Cl)c1OCc1ccc(F)cc1`: the compound was classed as inactive.

Consider `O=C(Cc1c(F)cccc1Cl)Nc1ncc([N+](=O)[O-])s1`, for which the compound was classed as inactive.

In the case of `Cc1nc(C)c(/C(O)=C/c2nc3ccccc3oc2=O)s1`, the outcome was inactive.

`Cc1cccc2c(CC(=O)O)noc12`: the call was inactive.

In the case of `CC(C)(C)c1cc(CN2CCC(O)CC2)cc(C(C)(C)C)c1O`, the compound was classed as inactive.

As for `Cc1ccnc(-n2sc3ccccc3c2=O)n1`, the compound was classed as inactive.

`Cc1ccc(-n2sc3ccccc3c2=O)cc1`: the result was inactive.

As for `Cn1c(=O)c(Oc2ccc(F)cc2)c(O)c2ccccc21`, the result was inactive.

For the compound `CSC1=N/C(=C\c2ccc3c(c2)OCO3)C(=O)S1`, the outcome was inactive.

For `O=C(COC(=O)c1ccc(Br)o1)NCCCc1ccccc1`, the compound was classed as inactive.

For the compound `Cc1ccccc1C(=O)Nc1nnc(-c2ccco2)o1`, the result was inactive.

With `O=C(NC1CCCC1)c1cc(-c2cccs2)on1`, the call was inactive.

For `O=C(Nc1nnc(C2=COCCO2)o1)c1ccc(Cc2ccccc2)cc1`, the call was inactive.

Regarding `Cc1ccc(NC(=O)CCSc2nnc(-c3ccco3)o2)cc1`, the call was inactive.

In the case of `Cc1ccsc1C(=O)OCC(=O)Nc1nnc(-c2ccccc2)o1`, the outcome was inactive.

With `O=C(Nc1ccc(Cl)cc1)C1CCCC1`, the result was inactive.

As to `O=C(O)c1ccc(-n2nc(C(F)(F)F)c3c2CCCC3)cc1`, the compound was classed as inactive.

Take `Brc1c(-c2ccc3c(c2)OCO3)nc2ncccn12`: the outcome was inactive.

Turning to `COc1ccc(CC(=O)OCC(=O)Nc2ccc(Br)cc2)cc1`, the outcome was inactive.

Regarding `CN1CCN(/N=C/c2ccc(-c3ccc([N+](=O)[O-])cc3Cl)o2)CC1`, the result was inactive.

For the compound `O=C(Nc1ccc2c(c1)CCC2)c1ccc(Br)o1`, the result was inactive.

Regarding `COC(=O)COc1cccc(NC(=O)c2cccc(C)c2)c1`, the compound was classed as inactive.

With `CCCCN(C)C(=O)c1cc2cc3ccc(OC)cc3nc2s1`, the call was inactive.

For `O=C(Nc1cccc([N+](=O)[O-])c1)C1COc2ccccc2O1` (configuration not stated), the call was inactive.

Regarding `O=C(N/N=C/c1ccc(OC(=O)c2ccco2)cc1)c1ccccn1`, the result was inactive.

`Cc1ccc(OC(=O)CCS(=O)(=O)c2ccc(C)cc2)cc1`: the compound was classed as inactive.

Regarding `CC1=NN(C(=O)c2ccc(Br)cc2)C(O)(c2ccccc2)C1` (configuration not stated), the call was inactive.

For `CC1(c2nnc(-c3ccc(F)cc3)o2)CC(c2cccc(Cl)c2)=NO1` (configuration not stated), the result was inactive.

Take `COc1cccc(COC(=O)CCNC(=O)c2ccc(Br)cc2)c1OC`: the compound was called inactive.

For `CCOc1cc(-c2sc(Nc3cc(C)ccc3OC)n[n+]2-c2ccccc2)ccc1OC`, the result was inactive.

For the compound `CN1CCN(c2cc3c(cc2F)c(=O)c(C(=O)O)cn3CCF)CC1`, the call was inactive.

Consider `Cc1ccccc1C(=O)NN1CC(C(=O)OCc2ccc(Cl)c(Cl)c2)CC1=O` (configuration not stated), for which the result was inactive.

With `C/C(=N\NC(=O)c1ccco1)c1cc(Cl)sc1Cl`, the compound was called inactive.

In the case of `CCCOC(=O)c1ccc(OC(=O)c2ccco2)cc1`, the call was inactive.

On to `COc1ccc(OCCOC(=O)c2cccs2)cc1`, for which the compound was called inactive.

As for `O=C(COc1ccc([N+](=O)[O-])cc1)NNC(=O)c1cccs1`, the compound was called inactive.

For the compound `CCc1ccc(OCCCC(=O)NCc2ccco2)cc1`, the compound was classed as inactive.

Take `COc1ccc(NC(=O)C(=O)NNC(=O)C(C)Oc2ccc(Cl)cc2Cl)cc1` (configuration not stated): the compound was classed as inactive.

For `COc1ccc(OCCC(=O)OCC(=O)Nc2ccc(Br)cc2)cc1`, the result was inactive.
